{"source": "PubChem BioAssay (Tox21)", "note": "Records with an inconclusive call do not appear. The source made the active and inactive calls. Unless noted, the call rests on the fitted dose curve. On the % scale 0 is the no-effect control and ±100 the full control effect.", "data": [{"target": "Thyrotropin receptor (Homo sapiens) (UniProt P16473)", "sequence (P16473 whole entry, looked up)": "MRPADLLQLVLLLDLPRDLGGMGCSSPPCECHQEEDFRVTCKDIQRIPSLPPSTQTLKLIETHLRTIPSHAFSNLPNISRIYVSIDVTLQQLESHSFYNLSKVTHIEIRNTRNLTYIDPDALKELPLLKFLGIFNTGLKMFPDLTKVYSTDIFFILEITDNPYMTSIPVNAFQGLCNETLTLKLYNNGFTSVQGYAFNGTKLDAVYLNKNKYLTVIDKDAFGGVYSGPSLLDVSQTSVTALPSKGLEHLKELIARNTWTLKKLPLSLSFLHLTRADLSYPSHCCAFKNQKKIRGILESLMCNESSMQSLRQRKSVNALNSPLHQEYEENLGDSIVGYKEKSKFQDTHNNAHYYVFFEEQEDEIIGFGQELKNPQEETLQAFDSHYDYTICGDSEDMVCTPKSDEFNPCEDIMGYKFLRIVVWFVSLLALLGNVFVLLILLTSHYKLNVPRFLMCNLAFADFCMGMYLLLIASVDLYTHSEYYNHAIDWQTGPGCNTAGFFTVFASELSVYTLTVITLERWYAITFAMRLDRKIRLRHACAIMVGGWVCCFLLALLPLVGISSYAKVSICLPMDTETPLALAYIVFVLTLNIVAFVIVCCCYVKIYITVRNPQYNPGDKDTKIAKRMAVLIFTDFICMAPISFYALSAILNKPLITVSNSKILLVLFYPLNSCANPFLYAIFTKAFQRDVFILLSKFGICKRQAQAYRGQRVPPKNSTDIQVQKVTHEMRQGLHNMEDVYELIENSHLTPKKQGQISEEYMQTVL", "assay": "qHTS assay to identify small molecule antagonists of the thyroid stimulating hormone receptor (TSHR) signaling pathway (AID 1259385); further: nearly all actives have a fitted effect of over 20% in size; further: potency means the concentration at half of the fitted maximal effect", "settings": "TSHR-HEK293 cAMP HTRF, TSH-stimulated antagonist mode; series mostly up to 92.4 µM; activity change, negative = inhibition: at the top concentration", "procedure,_shortened": "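Antagonist mode: compound-treated TSHR-expressing HEK293 cells were stimulated with 1.5 ng/mL TSH (final) in presence of Ro20-1724 for 30 min at RT. HTRF cAMP detection after 1 h; each compound tested at 15 concentrations, triplicate.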", "values": [{"smiles": "CCOC(=O)[C@@](C)(N)Cc1ccc(O)c(O)c1", "activity change, negative = inhibition": "0.849% [at 42.5 µM] (inactive)"}, {"smiles": "CCC(=O)CC(C)CC", "note": "(stereo not given)", "activity change, negative = inhibition": "1.62% [at 0.349 µM] (inactive)"}, {"smiles": "CCCCCCCCC(C)=O", "activity change, negative = inhibition": "1.35% (inactive)"}, {"smiles": "Nc1cc(Cl)c([N+](=O)[O-])cc1O", "activity change, negative = inhibition": "-0.23% (inactive)"}, {"smiles": "C/C=C/C(=O)Oc1c(CCCCCC(C)C)cc([N+](=O)[O-])cc1[N+](=O)[O-]", "activity change, negative = inhibition": "-9.4% (inactive)"}, {"smiles": "CC(COC(=O)c1ccccc1)OC(=O)c1ccccc1", "note": "(stereo not given)", "activity change, negative = inhibition": "1.72% (inactive)"}, {"smiles": "C(=C/c1ccccc1)/c1ccccc1", "activity change, negative = inhibition": "-14.7% (inactive)"}, {"smiles": "c1cc[nH]c1", "activity change, negative = inhibition": "1.85% (inactive)"}, {"smiles": "CCCCCCCCCCCCN(CCO)CCO", "activity change, negative = inhibition": "-3.9% (inactive)"}, {"smiles": "Clc1nc2ccccc2s1", "activity change, negative = inhibition": "1.31% (inactive)"}, {"smiles": "OCCC(O)CO", "note": "(stereo not given)", "activity change, negative = inhibition": "-4.96% (inactive)"}, {"smiles": "O=C1NCCN1CCN1CCC(c2cn(-c3ccc(F)cc3)c3ccc(Cl)cc23)CC1", "Potency": "29.8 µM (active)"}, {"smiles": "Cc1c(C(=O)O)cccc1[N+](=O)[O-]", "activity change, negative = inhibition": "0.215% (inactive)"}, {"smiles": "O=C(O)c1cccc(Cl)n1", "activity change, negative = inhibition": "2% (inactive)"}, {"smiles": "CCCCCCCCCCCCCCCC", "activity change, negative = inhibition": "-0.348% (inactive)"}, {"smiles": "CC=O", "activity change, negative = inhibition": "-9.37% (inactive)"}, {"smiles": "CCO[Si](C)(C)OCC", "activity change, negative = inhibition": "-1.99% (inactive)"}, {"smiles": "O=C=NCc1cccc(CN=C=O)c1", "activity change, negative = inhibition": "2.52% [at 19 µM] (inactive)"}, {"smiles": "CO[Si](CCC1CCC2OC2C1)(OC)OC", "note": "(stereo not given)", "activity change, negative = inhibition": "0.804% (inactive)"}, {"smiles": "ClC/C=C\\CCl", "activity change, negative = inhibition": "-0.266% (inactive)"}, {"smiles": "CC(=O)OC1CCCCC1", "activity change, negative = inhibition": "-0.266% (inactive)"}, {"smiles": "c1ccc(Sc2ccccc2)cc1", "activity change, negative = inhibition": "-7.33% (inactive)"}, {"smiles": "Cc1ccc(CCn2c3c(c4cc(Cl)ccc42)CN(C)CC3)cn1", "activity change, negative = inhibition": "0.386% [at 42.5 µM] (inactive)"}, {"smiles": "CCc1cccc(C)c1", "activity change, negative = inhibition": "0.0063% (inactive)"}, {"smiles": "O=C(O)Cc1ccc(OCCNC[C@H](O)c2ccccc2)cc1", "activity change, negative = inhibition": "2.19% [at 42.5 µM] (inactive)"}, {"smiles": "CCC(C)C(=O)OC", "note": "(stereo not given)", "activity change, negative = inhibition": "3.13% (inactive)"}, {"smiles": "CCN(CC)c1cccc(C)c1", "activity change, negative = inhibition": "3.71% (inactive)"}, {"smiles": "CCCCCCCC(=O)OCC", "activity change, negative = inhibition": "0.613% (inactive)"}, {"smiles": "OCCCc1cccnc1", "activity change, negative = inhibition": "1.7% (inactive)"}, {"smiles": "CCCCCCCCCCCCCC[n+]1ccccc1", "activity change, negative = inhibition": "6.48% (inactive)"}, {"smiles": "Cc1cc(C)c(C=O)c(C)c1", "activity change, negative = inhibition": "-0.893% (inactive)"}, {"smiles": "COc1cccc(CCc2ccccc2OCC(CN(C)C)OC(=O)CCC(=O)O)c1", "note": "(stereo not given)", "activity change, negative = inhibition": "-0.842% [at 42.5 µM] (inactive)"}]}, {"test_system": "not listed separately", "assay": "qHTS assay to identify small molecule agonists of the estrogen receptor alpha (ER-alpha) signaling pathway in the presence of an antagonist - cell viability counter screen (AID 1259386; active means well fitted cell-killing curve with a large enough effect in the repeat runs; further: nearly all actives have a fitted effect of over 30% in size; further: potency means the concentration at half of the fitted maximal effect)", "settings": "VM7Luc4E2 viability, CellTiter-Fluor fluorescence, 22 h; series mostly up to 92.4 µM; activity change, negative = cytotoxicity: at the top concentration", "procedure,_shortened": "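Steps: 5-day stripped-FBS culture; seed and incubate 24hr; add ICI-182,780 (10.0nM final); pin 15-point compound titration; incubate 22hr at 37C; add CellTiter-Fluor at 21hr; read fluorescence.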", "values": [{"smiles": "CCOC(=O)[C@@](C)(N)Cc1ccc(O)c(O)c1", "activity change, negative = cytotoxicity": "-3.4% [at 42.5 µM] (inactive)"}, {"smiles": "CCC(=O)CC(C)CC", "note": "(stereo not given)", "activity change, negative = cytotoxicity": "1.18% [at 0.349 µM] (inactive)"}, {"smiles": "CCCCCCCCC(C)=O", "activity change, negative = cytotoxicity": "6.24% (inactive)"}, {"smiles": "CCCCCCCCCCc1ccccc1", "activity change, negative = cytotoxicity": "-0.786% (inactive)"}, {"smiles": "Nc1cc(Cl)c([N+](=O)[O-])cc1O", "Potency": "54 µM (active)"}, {"smiles": "C/C=C/C(=O)Oc1c(CCCCCC(C)C)cc([N+](=O)[O-])cc1[N+](=O)[O-]", "Potency": "9.69 µM (active)"}, {"smiles": "CC(COC(=O)c1ccccc1)OC(=O)c1ccccc1", "note": "(stereo not given)", "activity change, negative = cytotoxicity": "-3.16% (inactive)"}, {"smiles": "c1cc[nH]c1", "activity change, negative = cytotoxicity": "2.91% (inactive)"}, {"smiles": "CCCCCCCCCCCCN(CCO)CCO", "activity change, negative = cytotoxicity": "-0.754% (inactive)"}, {"smiles": "Clc1nc2ccccc2s1", "activity change, negative = cytotoxicity": "-9.22% (inactive)"}, {"smiles": "NCCCCCCNCCCCCCN", "activity change, negative = cytotoxicity": "-7.28% (inactive)"}, {"smiles": "O=C1NCCN1CCN1CCC(c2cn(-c3ccc(F)cc3)c3ccc(Cl)cc23)CC1", "activity change, negative = cytotoxicity": "-10.2% [at 42.5 µM] (inactive)"}, {"smiles": "Cc1c(C(=O)O)cccc1[N+](=O)[O-]", "activity change, negative = cytotoxicity": "-2.07% (inactive)"}, {"smiles": "O=C(O)c1cccc(Cl)n1", "activity change, negative = cytotoxicity": "2.91% (inactive)"}, {"smiles": "CC=O", "Potency": "10.1 µM (active)"}, {"smiles": "CCO[Si](C)(C)OCC", "activity change, negative = cytotoxicity": "2.38% (inactive)"}, {"smiles": "O=C=NCc1cccc(CN=C=O)c1", "activity change, negative = cytotoxicity": "1.12% [at 19 µM] (inactive)"}, {"smiles": "CO[Si](CCC1CCC2OC2C1)(OC)OC", "note": "(stereo not given)", "activity change, negative = cytotoxicity": "2.39% (inactive)"}, {"smiles": "ClC/C=C\\CCl", "activity change, negative = cytotoxicity": "0.697% (inactive)"}, {"smiles": "CC(=O)OC1CCCCC1", "activity change, negative = cytotoxicity": "-8.69% (inactive)"}, {"smiles": "Cc1ccc(CCn2c3c(c4cc(Cl)ccc42)CN(C)CC3)cn1", "activity change, negative = cytotoxicity": "-3.53% [at 42.5 µM] (inactive)"}, {"smiles": "CCc1cccc(C)c1", "activity change, negative = cytotoxicity": "0.818% (inactive)"}, {"smiles": "O=C(O)Cc1ccc(OCCNC[C@H](O)c2ccccc2)cc1", "activity change, negative = cytotoxicity": "-0.243% [at 42.5 µM] (inactive)"}, {"smiles": "CCC(C)C(=O)OC", "note": "(stereo not given)", "activity change, negative = cytotoxicity": "-8.75% (inactive)"}, {"smiles": "OCCCc1cccnc1", "activity change, negative = cytotoxicity": "-1.53% (inactive)"}, {"smiles": "CCCCCCCCCCCCCC[n+]1ccccc1", "Potency": "54.5 µM (active)"}, {"smiles": "Cc1cc(C)c(C=O)c(C)c1", "activity change, negative = cytotoxicity": "-1.77% (inactive)"}, {"smiles": "COc1cccc(CCc2ccccc2OCC(CN(C)C)OC(=O)CCC(=O)O)c1", "note": "(stereo not given)", "activity change, negative = cytotoxicity": "-2.09% [at 42.5 µM] (inactive)"}]}, {"target": "Progesterone receptor (Homo sapiens) (UniProt P06401)", "sequence (P06401 whole entry, looked up)": "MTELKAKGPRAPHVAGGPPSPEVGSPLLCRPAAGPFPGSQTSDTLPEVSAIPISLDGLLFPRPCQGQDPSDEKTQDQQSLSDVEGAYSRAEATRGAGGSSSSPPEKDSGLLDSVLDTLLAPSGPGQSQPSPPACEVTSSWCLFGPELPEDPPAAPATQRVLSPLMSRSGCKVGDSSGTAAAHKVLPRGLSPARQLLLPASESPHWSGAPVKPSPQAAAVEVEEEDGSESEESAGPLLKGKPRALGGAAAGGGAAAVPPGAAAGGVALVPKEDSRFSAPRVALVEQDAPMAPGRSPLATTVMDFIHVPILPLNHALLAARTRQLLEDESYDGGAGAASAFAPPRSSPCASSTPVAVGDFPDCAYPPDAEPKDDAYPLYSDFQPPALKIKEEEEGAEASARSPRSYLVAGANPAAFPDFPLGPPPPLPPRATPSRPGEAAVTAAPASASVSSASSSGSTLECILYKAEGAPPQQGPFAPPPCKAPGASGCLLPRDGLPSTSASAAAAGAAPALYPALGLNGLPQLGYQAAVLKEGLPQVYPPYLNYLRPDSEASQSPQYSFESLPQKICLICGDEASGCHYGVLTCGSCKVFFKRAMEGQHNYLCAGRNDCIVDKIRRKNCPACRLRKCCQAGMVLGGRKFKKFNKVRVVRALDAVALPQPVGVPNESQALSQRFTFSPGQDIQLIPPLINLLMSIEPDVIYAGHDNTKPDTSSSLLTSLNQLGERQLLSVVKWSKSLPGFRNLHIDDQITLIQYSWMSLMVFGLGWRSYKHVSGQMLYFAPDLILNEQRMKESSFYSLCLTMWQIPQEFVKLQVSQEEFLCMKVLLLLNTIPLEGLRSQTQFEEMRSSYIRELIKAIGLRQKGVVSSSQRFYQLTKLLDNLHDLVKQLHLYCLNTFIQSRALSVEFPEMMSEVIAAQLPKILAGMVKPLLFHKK", "assay": "qHTS assay to identify small molecule agonists of the progesterone receptor (PR) signaling pathway (AID 1346784); further: nearly all actives have a fitted effect of over 30% in size", "settings": "PR-UAS-bla HEK293T, beta-lactamase FRET ratio, 16 h; series mostly up to 92.4 µM; activation: at the top concentration", "procedure,_shortened": "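Cells (PR-UAS-bla HEK 293T, GripTite) were plated in assay medium containing 2% charcoal-stripped FBS and incubated 6 hr. Test compounds in DMSO were added for 16 hr at 37C. FRET substrate was then loaded for 2 hr at room temperature before fluorescence reading.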", "values": [{"smiles": "CCOC(=O)[C@@](C)(N)Cc1ccc(O)c(O)c1", "activation": "0.143% [at 42.5 µM] (inactive)"}, {"smiles": "CCC(=O)CC(C)CC", "note": "(stereo not given)", "activation": "-0.264% [at 0.349 µM] (inactive)"}, {"smiles": "CCCCCCCCC(C)=O", "activation": "-0.814% (inactive)"}, {"smiles": "CCCCCCCCCCc1ccccc1", "activation": "-1.11% (inactive)"}, {"smiles": "Nc1cc(Cl)c([N+](=O)[O-])cc1O", "activation": "-5.34% (inactive)"}, {"smiles": "CC(COC(=O)c1ccccc1)OC(=O)c1ccccc1", "note": "(stereo not given)", "activation": "2.35% (inactive)"}, {"smiles": "c1cc[nH]c1", "activation": "0.294% (inactive)"}, {"smiles": "Clc1nc2ccccc2s1", "activation": "-0.168% (inactive)"}, {"smiles": "NCCCCCCNCCCCCCN", "activation": "-0.945% (inactive)"}, {"smiles": "O=C1NCCN1CCN1CCC(c2cn(-c3ccc(F)cc3)c3ccc(Cl)cc23)CC1", "activation": "-5.19% [at 42.5 µM] (inactive)"}, {"smiles": "Cc1c(C(=O)O)cccc1[N+](=O)[O-]", "activation": "0.982% (inactive)"}, {"smiles": "O=C(O)c1cccc(Cl)n1", "activation": "0.161% (inactive)"}, {"smiles": "O=C=NCc1cccc(CN=C=O)c1", "activation": "-0.779% [at 19 µM] (inactive)"}, {"smiles": "CO[Si](CCC1CCC2OC2C1)(OC)OC", "note": "(stereo not given)", "activation": "-1.26% (inactive)"}, {"smiles": "ClC/C=C\\CCl", "activation": "3.59% (inactive)"}, {"smiles": "CC(=O)OC1CCCCC1", "activation": "-0.199% (inactive)"}, {"smiles": "c1ccc(Sc2ccccc2)cc1", "activation": "-0.748% (inactive)"}, {"smiles": "Cc1ccc(CCn2c3c(c4cc(Cl)ccc42)CN(C)CC3)cn1", "activation": "-6% [at 42.5 µM] (inactive)"}, {"smiles": "CCc1cccc(C)c1", "activation": "2.93% (inactive)"}, {"smiles": "O=C(O)Cc1ccc(OCCNC[C@H](O)c2ccccc2)cc1", "activation": "0.314% [at 42.5 µM] (inactive)"}, {"smiles": "CCC(C)C(=O)OC", "note": "(stereo not given)", "activation": "-0.689% (inactive)"}, {"smiles": "CCCCCCCC(=O)OCC", "activation": "-0.0271% (inactive)"}, {"smiles": "OCCCc1cccnc1", "activation": "0.289% (inactive)"}, {"smiles": "Cc1cc(C)c(C=O)c(C)c1", "activation": "-0.229% (inactive)"}, {"smiles": "COc1cccc(CCc2ccccc2OCC(CN(C)C)OC(=O)CCC(=O)O)c1", "note": "(stereo not given)", "activation": "-7.36% [at 42.5 µM] (inactive)"}]}]}
